Data taken from PubChem BioAssay AID430 (Sanford-Burnham Center for Chemical Genomics, 2006).
Where “and” joins values, the source holds several entries; their conditions need not be identical. Identical values can stand only once. In all, about 63,000 compounds went through this assay and about 1,100 (1.7%) were called active. Rule as the data show it: active = cytotoxicity above about 50%; inactive = the rest. What follows is part of a selection rich in actives, with near analogues and random picks from the rest. Results with a measured potency or affinity are listed apart. A structure can be active in one record and inactive in another.

experiment: HPDE-C7 pancreatic duct cell viability loss – fluorescence, HTS (AID 430); settings: HPDE-C7 pancreatic duct cells viability, at 10 µM, stronger effect = higher value;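 also: cells exposed to compound for 48 hours before viability readout; 0% = vehicle and 100% = reference cytotoxic drug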

Row | SMILES | cytotoxicity
1 | COCCCNC(=O)c1c(N)n(/N=C/c2cccnc2)c2nc3ccccc3nc12 | 33.1% (inactive)
2 | CCOC(=O)c1c(C)oc2c1c(C=NC1CCS(=O)(=O)C1)c(O)c1ccccc12 (configuration not stated) | 28.9% (inactive)
3 | C=CCn1c(-c2cc(OC)c(OC)c(OC)c2)n[nH]c1=S | -1.6% (inactive)
4 | O=C(Nc1ccc2c(c1)OCO2)Oc1ccccc1 | -9.1% (inactive)
5 | COC(=O)c1ccc(-c2nc3ccccc3o2)cc1 | -9.2% (inactive)
6 | Cc1cc(C)c(C#N)c(SCS(=O)Cc2ccccc2)n1 (configuration not stated) | -16.4% (inactive)
7 | Cc1ccc(-c2noc(COc3ccccc3C)n2)cc1 | -19.6% (inactive)
8 | N#CC1=C(N)n2c(s/c(=C\c3ccco3)c2=O)=C(C#N)C1c1ccco1 (configuration not stated) | 12.3% (inactive)
9 | CCc1cccc(NC(=O)Cn2cccc2)c1 | 2.1% (inactive)
10 | CN1CCN(C(=O)CSc2nc(-c3cccs3)ccc2C#N)CC1 | 15.3% (inactive)
11 | O=C(Oc1ccc2ccccc2c1)c1ccco1 | 5% (inactive)
12 | Cn1c(NCc2ccco2)nc2c1c(=O)n(Cc1ccc(Cl)c(Cl)c1)c(=O)n2C | 8% (inactive)
13 | CCCc1ccc(Oc2cn[nH]c2-c2ccc(O)cc2O)cc1 | 44.2% (inactive)
14 | CC(=O)Nc1ccc(S(=O)(=O)N2CCSC2c2ccc(C)cc2)cc1 (configuration not stated) | 0.6% (inactive)
15 | CCOC(=O)N1CCN(C(=O)CSc2nnc(Cn3c(=O)sc4ccccc43)n2C)CC1 | -4.9% (inactive)
16 | CCN1CCc2c(C#N)c(N3CCCCC3)nc(NCc3ccccc3)c2C1 | 30.7% (inactive)
17 | O=C(NC1CC2CCCC(C1)N2S(=O)(=O)c1ccccc1)c1ccccc1 (configuration not stated) | -1.3% (inactive)
18 | Cc1ccc2[nH]c3c(N4CCCCCC4)ncnc3c2c1 | 23.7% (inactive)
19 | O=C(c1ccc2c(=O)n(-c3ccccc3)c(=O)[nH]c2c1)N1CCCCC1 | -2.4% (inactive)
20 | CCc1nc(N2CCCC2)c(C#N)c2c1CCCC2 | -1.4% (inactive)
21 | C=CCn1c(N)c(C(=O)Nc2ccccc2)c2nc3ccccc3nc21 | 66.5% (active)
22 | CC(C)(C)NS(=O)(=O)c1ccc2nc(NC(=O)Cc3cccs3)sc2c1 | 68.7% (active)
23 | CCOC(=O)c1ccc2c(c1)nc(SC/C(O)=C(\C#N)c1nc3ccccc3[nH]1)n2CC | 16.2% (inactive)
24 | COc1ccc2nc(SCC(N)=O)[nH]c2c1 | -19.2% (inactive)
25 | O=C(O)CCC1COc2ccccc2O1 (configuration not stated) | -3.3% (inactive)
26 | CCOC(=O)COc1ccc(S(=O)(=O)NCCC2=CCCCC2)cc1 | 50.3% (active)

Row | SMILES | cytotoxicity
27 | CCCCNc1ncnc2c1cnn2-c1ccc(Cl)cc1 | 72.3% (active)
28 | COc1ccc(CN(C2CCCC2)S(=O)(=O)c2ccc(-n3cnnn3)cc2)cc1OC | -39.1% (inactive)
29 | CC(C)COC(=O)C(N)C(C(=O)OCC(C)C)c1ccccc1 (configuration not stated) | -6.4% (inactive)
30 | COc1cccc(C2=CC(c3cc(OC)ccc3OC)n3nnnc3N2)c1 (configuration not stated) | 70.3% (active)
31 | CN(CCC#N)S(=O)(=O)c1ccc2c(c1)c(=O)n(C)c(=O)n2C | -12.5% (inactive)
32 | COc1ccccc1NC(=O)CN1CCN(Cc2ccccc2)CC1 | 3% (inactive)
33 | O=C1CC(c2cccnc2)c2cc3c(cc2N1)OCCO3 (configuration not stated) | 5.1% (inactive)
34 | Cc1ccc2[nH]c3c(N4CCN(Cc5ccc6c(c5)OCO6)CC4)ncnc3c2c1 | 30.3% (inactive)
35 | CCOC(=O)c1[nH]c(C)c(C(=O)Nc2cccc(Cl)c2C)c1C | 43.9% (inactive)
36 | CCN(C(=O)CSc1nc2nc(C)cc(C)n2n1)c1cccc(C)c1 | -9% (inactive)
37 | N#Cc1ccc(NC(=O)Nc2ccc(Cl)cc2)cc1 | 57.7% (active)
38 | Cc1ccc(S(=O)(=O)CCc2nnc(NC(=O)c3cnccn3)s2)cc1 | -8.2% (inactive)
39 | O=C(CN1CCN(c2ccccc2)CC1)Nc1nnc(-c2ccccc2)s1 | 7.8% (inactive)
40 | O=C(c1ccco1)N1CCN(S(=O)(=O)c2cccs2)CC1 | -11.8% (inactive)
41 | Cc1cc(N2C(=O)C(=O)/C(=C(/O)c3ccc(F)cc3)C2c2ccc(Cl)cc2)no1 (configuration not stated) | 34.6% (inactive)
42 | Cc1c(C(=O)O)sc2ncn(C)c(=O)c12 | -7.5% (inactive)
43 | CCCCOc1ccc(OCCCC)c2c1NC1(N2)C(=O)N(C(C)=O)c2ccccc21 | 69.8% (active)
44 | CCn1c(=O)cc(SCC(=O)Nc2ccc3c(c2)OCO3)c2ccccc21 | 0.7% (inactive)
45 | Cc1c(-c2nc(N)nc(Nc3ccccc3)n2)oc2ccccc12 | 52.8% (active)
46 | COc1ccc(OC)c(NC(=O)CSC2=C(C#N)C(c3ccco3)C3=C(CCCC3=O)N2)c1 (configuration not stated) | -1.5% (inactive)
47 | Cc1ccc(Cl)cc1N1CCN(C(=O)c2cc3c(=O)n(C)c4ccccc4c3n2C)CC1 | 59.5% (active)
48 | Nc1nc(Cl)nc2c1ncn2[C@H]1C[C@H](O)[C@@H](CO)O1 | 7.4% (inactive) and 95.9% (active)
49 | COc1cc(S(=O)(=O)N2CCCCC2)ccc1NC(=O)c1ccc(F)cc1 | -7.1% (inactive)
50 | Fc1ccc(OCc2nc(-c3ccc(Br)o3)no2)c(F)c1 | 6.5% (inactive)
51 | O=C(CN(Cc1ccc2c(c1)OCO2)C(=O)c1cnsn1)NC1CCCC1 | 7% (inactive)
52 | CSCCC(NC(=O)c1cc(CC(C)C)oc1C)C(=O)O (configuration not stated) | -17.8% (inactive)

Row | SMILES | cytotoxicity
53 | CCCCCNC(=O)c1ccc2c(=O)n(CC3CCCO3)c(=O)[nH]c2c1 (configuration not stated) | -2.3% (inactive)
54 | O=c1oc(-c2cc3ccccc3o2)nc2sc3c(c12)CCCC3 | 51.3% (active)
55 | Cc1nn2c(N3CCN(C(=O)c4ccco4)CC3)cc(C(C)(C)C)nc2c1-c1ccccc1 | 75.8% (active)
56 | CC(=O)Oc1c(S(=O)(=O)c2ccc(C)cc2)c(C)nn1C(C)(C)C | 12.6% (inactive)
57 | Cc1csc(NC(=O)c2ccco2)n1 | -14.7% (inactive)
58 | COC(=O)c1[nH]c2cc(OC)ccc2c1NC(=O)CN1CCOCC1 | 9.3% (inactive)
59 | COc1ccc(Cn2c(C)nc3oc4cc(OC)ccc4c(=O)c3c2=O)cc1 | -21% (inactive)
60 | CN(C)/C=C1\N=C(c2ccc3c(c2)OCO3)OC1=O | -1.7% (inactive)
61 | COc1ccc(C2=CC(c3c(C)nn(-c4ccccc4)c3Cl)n3nnnc3N2)cc1OC (configuration not stated) | 72.4% (active)
62 | Cc1ccc(-n2ncc3c(N4CCCC4)ncnc32)c(C)c1 | -2.3% (inactive)
63 | Cc1ccc2c(c1)[nH]c1c(N3CCN(Cc4ccc5c(c4)OCO5)CC3)ncnc12 | -17.1% (inactive)
64 | CCCCCC1CCC(C(=O)O)CC1 (configuration not stated) | -12.7% (inactive)
65 | Cc1c(C(=O)NCCC2=CCCCC2)oc2ccc(S(=O)(=O)N3CCC4(CC3)OCCO4)cc12 | 35.3% (inactive)
66 | CCOCCCNS(=O)(=O)c1ccc2c(c1)CCN2C(=O)CC | -23.1% (inactive)
67 | CCOC(=O)c1oc2ccc(S(=O)(=O)n3nc(-c4ccc(OC)cc4)cc3N)cc2c1C | 54.2% (active)
68 | N=c1c2c(n(Cc3ccc(Cl)cc3)c3c1CCC3)CCC2 | 34% (inactive)
69 | Cc1ccccc1NC(=O)N1CCCC(c2nc(-c3ccc(C(C)C)cc3)no2)C1 (configuration not stated) | 33.3% (inactive)
70 | COc1ccc(-c2nnc(-c3ccc(N)cc3)o2)cc1 | 2.5% (inactive)
71 | COc1ccc(S(=O)(=O)n2nc(OC(=O)c3ccccc3)cc2N)cc1 | 1.9% (inactive)
72 | COc1ccc(-n2nnnc2SCC(=O)c2cccc(OC)c2)cc1 | 6.3% (inactive)
73 | Nc1nc(Cl)nc2c1ncn2[C@@H]1O[C@H](CO)[C@@H](O)[C@H]1O | 8.6% (inactive)
74 | Cc1ccc2c(c1)nnn2C1CCN(C(=O)C2CCCCC2)CC1 | -12.5% (inactive)
75 | Cc1cc2c(c(=O)n1CCN(C)C)C(c1ccc(Cl)cc1)C(C#N)=C(N)O2 (configuration not stated) | -13.8% (inactive)
76 | COc1ccccc1-c1cc(C(F)(F)F)nc(S(=O)(=O)CCCC(=O)NC(C)C)n1 | 28% (inactive)
77 | CN1CCN(c2ncnc3c2[nH]c2ccc(F)cc23)CC1 | 6.4% (inactive)
78 | CN1/C(=C/C(=O)c2nc(S(C)(=O)=O)ncc2Cl)C(C)(C)c2ccccc21 | 110% (active)

Row | SMILES | cytotoxicity
79 | CN1CCN(C(CNS(=O)(=O)c2ccc(Cl)cc2)c2cccnc2)CC1 (configuration not stated) | 2.1% (inactive)
80 | O=C(C1CCN(c2nnc(-n3cccc3)s2)CC1)N1CCN(Cc2ccc3c(c2)OCO3)CC1 | -3.5% (inactive)
81 | CC1(C)Cc2c(sc3c2c(=N)n(Cc2ccco2)c(=O)n3CC(=O)Nc2ccc(Cl)cc2)CO1 | 51.5% (active)
82 | Cc1nc2ccccc2c(=O)n1/N=C/c1c(O)ccc2oc3c(c12)CCCC3 | 63% (active)
83 | Cc1nnc(SCC(=O)n2c3c(c4ccccc42)CCCC3)s1 | -1% (inactive)
84 | COC(=O)c1ccccc1Nc1ccccc1 | -2.7% (inactive)
85 | COc1ccc(OC)c(-c2nc(C)sc2CC(=O)O)c1 | -6.4% (inactive)
86 | Cc1cc(NCCN2CCOCC2)n2ncc(-c3ccc(Cl)cc3)c2n1 | 9.8% (inactive)
87 | COc1ccc(CCNC(=O)Cn2c(=O)n(Cc3ccco3)c(=O)c3ccc(Cl)cc32)cc1OC | 13.9% (inactive)
88 | COc1ccc(Nc2nc(N)nc(CSc3n[nH]c(-c4ccccc4)n3)n2)cc1 | -20.3% (inactive)
89 | CC(=O)c1cc2c(cc1NS(=O)(=O)c1ccc3c(c1)OCCO3)OCO2 | 36.4% (inactive)
90 | COc1ccc(-c2nnc(NC(=O)c3ccc(S(=O)(=O)N4CCc5ccccc5C4)cc3)o2)cc1 | 40.7% (inactive)
91 | Oc1c(CN2CCc3ccccc3C2)cc(Cl)c2cccnc12 | 7.8% (inactive)
92 | N=c1n(CCOc2ccccc2)c2ccccc2n1CCN1CCOCC1 | -22.8% (inactive)
93 | CC(C)(C)C1CCc2c(sc(NC(=O)c3cc(C4CC4)on3)c2C#N)C1 (configuration not stated) | 30.3% (inactive)
94 | CCOC(=O)c1ccc(N2C(=O)C(C)=C(C)C2=O)cc1 | -4.6% (inactive)
95 | COc1cc2cc3c(N)c(C(=O)NCc4ccco4)sc3nc2cc1OC | 31.5% (inactive)
96 | CCOC(=O)C1=C(N)n2c(s/c(=C\c3cccnc3)c2=O)=C(C(=O)OCC)C1c1cccnc1 (configuration not stated) | -31.3% (inactive)
97 | Cc1ccc(Oc2ccc(S(=O)(=O)N3CCOCC3)cc2C(N)=O)c(-n2nc3ccccc3n2)c1 | 53.1% (active)
98 | COC(=O)CN1C(=O)C(O)(CC(=O)c2ccc(C)cc2)c2ccccc21 (configuration not stated) | -28.9% (inactive)
99 | CCCCCOC(=O)c1ccc(NC(=O)c2ccco2)cc1 | 65.9% (active)
100 | CC(=O)Nc1ccc(S(=O)(=O)NC(CC(=O)N(C)Cc2ccccc2)C(C)C)cc1 (configuration not stated) | -7.1% (inactive)
101 | CC(=O)c1sc(NC(=O)c2ccc(Cn3cc(Br)cn3)o2)nc1C | 3.3% (inactive)
102 | CCOC(=O)C(C#N)c1ccccn1 (configuration not stated) | -13.9% (inactive)
